{"source": "paper PMC5700166", "data": [{"target": "T1, GST-Aq-NF-kB (Amphimedon queenslandica, UniProt A9Y5G7 2-389)", "T1 sequence": "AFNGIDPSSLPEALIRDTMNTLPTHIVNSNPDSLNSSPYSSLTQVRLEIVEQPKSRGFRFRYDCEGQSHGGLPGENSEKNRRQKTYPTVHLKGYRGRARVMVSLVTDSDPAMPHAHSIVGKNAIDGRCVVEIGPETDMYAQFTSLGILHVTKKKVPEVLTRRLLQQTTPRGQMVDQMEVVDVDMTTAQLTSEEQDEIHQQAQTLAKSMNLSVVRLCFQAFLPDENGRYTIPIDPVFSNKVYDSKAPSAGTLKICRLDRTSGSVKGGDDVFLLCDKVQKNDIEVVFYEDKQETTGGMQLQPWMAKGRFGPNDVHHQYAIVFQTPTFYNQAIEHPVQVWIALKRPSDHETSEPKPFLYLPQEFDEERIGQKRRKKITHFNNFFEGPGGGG", "test": "protein-binding microarray (PBM); PBM: ~300 nM protein, 6 mM HEPES pH 7.8, 80 mM KCl, 0.5 mM EDTA, 0.5 mM EGTA, 6% glycerol, 35 ng/ul poly-dIdC, 1% milk, 1 h, room temperature; Ap Aiptasia and Nv Nematostella (sea anemones) / Co Capsaspora / Aq Amphimedon (sponge) / Dm Drosophila / Hu human; RHD is the Rel homology domain; high values mean tight binding", "settings": "dsDNA, one strand shown", "units": {"binding signal": "z-score"}, "values": [{"sequence": "CCGATTAACATCAAGGGCTTCCCTGATGTTAATCGGGTCTTGATTCGCTTGACGCTGCTG", "binding signal": 3.85}, {"sequence": "CCGATTAACATCAATATTTCCCATGATGTTAATCGGGTCTTGATTCGCTTGACGCTGCTG", "binding signal": 3.82}, {"sequence": "CCGATTAACATCAAAAACACCCCTGATGTTAATCGGGTCTTGATTCGCTTGACGCTGCTG", "binding signal": 4.95}, {"sequence": "CCGATTAACATCAGAGAAGTCCCTGATGTTAATCGGGTCTTGATTCGCTTGACGCTGCTG", "binding signal": 5.93}, {"sequence": "CCGATTAACATCAAAATAATCCCTGATGTTAATCGGGTCTTGATTCGCTTGACGCTGCTG", "binding signal": 5.15}, {"sequence": "CCGATTAACATCAGGATAATCCCTGATGTTAATCGGGTCTTGATTCGCTTGACGCTGCTG", "binding signal": 5.24}, {"sequence": "CCGATTAACATCAGGAGAATCCCTGATGTTAATCGGGTCTTGATTCGCTTGACGCTGCTG", "binding signal": 5.52}, {"sequence": "CCGATTAACATCAGGGGAAGGGATGATGTTAATCGGGTCTTGATTCGCTTGACGCTGCTG", "binding signal": 3.89}, {"sequence": "CCGATTAACATCAGGGACCGCCCTGATGTTAATCGGGTCTTGATTCGCTTGACGCTGCTG", "binding signal": 6.48}, {"sequence": "CCGATTAACATCAGGAAGACCCCTGATGTTAATCGGGTCTTGATTCGCTTGACGCTGCTG", "binding signal": 5.31}, {"sequence": "CCGATTAACATCAGGGATCCCCATGATGTTAATCGGGTCTTGATTCGCTTGACGCTGCTG", "binding signal": 4.64}, {"sequence": "CCGATTAACATCACACCACCCCCTGATGTTAATCGGGTCTTGATTCGCTTGACGCTGCTG", "binding signal": 3.3}, {"sequence": "CCGATTAACATCAAGGGTTTTCCTGATGTTAATCGGGTCTTGATTCGCTTGACGCTGCTG", "binding signal": 5.2}, {"sequence": "CCGATTAACATCAGGGACAGCCCTGATGTTAATCGGGTCTTGATTCGCTTGACGCTGCTG", "binding signal": 6.35}, {"sequence": "CCGATTAACATCACGAGTTTCCCTGATGTTAATCGGGTCTTGATTCGCTTGACGCTGCTG", "binding signal": 3.88}, {"sequence": "CCGATTAACATCAGGAGTTTACCTGATGTTAATCGGGTCTTGATTCGCTTGACGCTGCTG", "binding signal": 2.87}, {"sequence": "CCGATTAACATCAGGGATTTACCTGATGTTAATCGGGTCTTGATTCGCTTGACGCTGCTG", "binding signal": 6.8}, {"sequence": "CCGATTAACATCAGGCCACCCCCTGATGTTAATCGGGTCTTGATTCGCTTGACGCTGCTG", "binding signal": 5.7}, {"sequence": "CCGATTAACATCACGGGACTTCCTGATGTTAATCGGGTCTTGATTCGCTTGACGCTGCTG", "binding signal": 6.21}, {"sequence": "CCGATTAACATCAGGGTTTTCCATGATGTTAATCGGGTCTTGATTCGCTTGACGCTGCTG", "binding signal": 4.33}, {"sequence": "CCGATTAACATCAGGGCTTTACCTGATGTTAATCGGGTCTTGATTCGCTTGACGCTGCTG", "binding signal": 3.97}, {"sequence": "CCGATTAACATCAAGGGCATTCCTGATGTTAATCGGGTCTTGATTCGCTTGACGCTGCTG", "binding signal": 3.02}, {"sequence": "CCGATTAACATCAGGGCGTCCCCTGATGTTAATCGGGTCTTGATTCGCTTGACGCTGCTG", "binding signal": 7.89}, {"sequence": "CCGATTAACATCAGGGGTTTACCTGATGTTAATCGGGTCTTGATTCGCTTGACGCTGCTG", "binding signal": 6.9}, {"sequence": "CCGATTAACATCAACCCCCGGCTTGATGTTAATCGGGTCTTGATTCGCTTGACGCTGCTG", "binding signal": 2.51}, {"sequence": "CCGATTAACATCAATGGGATTCCTGATGTTAATCGGGTCTTGATTCGCTTGACGCTGCTG", "binding signal": 1.65}, {"sequence": "CCGATTAACATCAGGAATCACCCTGATGTTAATCGGGTCTTGATTCGCTTGACGCTGCTG", "binding signal": 4.82}, {"sequence": "CCGATTAACATCAGGAACATCCCTGATGTTAATCGGGTCTTGATTCGCTTGACGCTGCTG", "binding signal": 4.06}, {"sequence": "CCGATTAACATCACGGGACATACTGATGTTAATCGGGTCTTGATTCGCTTGACGCTGCTG", "binding signal": 2.17}, {"sequence": "CCGATTAACATCACGGAAGTCCCTGATGTTAATCGGGTCTTGATTCGCTTGACGCTGCTG", "binding signal": 5.41}, {"sequence": "CCGATTAACATCAAAAAAATACCTGATGTTAATCGGGTCTTGATTCGCTTGACGCTGCTG", "binding signal": 3.53}, {"sequence": "CCGATTAACATCAAGCAATTCCCTGATGTTAATCGGGTCTTGATTCGCTTGACGCTGCTG", "binding signal": 3.57}, {"sequence": "CCGATTAACATCAGGCGTCCCCCTGATGTTAATCGGGTCTTGATTCGCTTGACGCTGCTG", "binding signal": 4.77}, {"sequence": "CCGATTAACATCACGGAAAACCCTGATGTTAATCGGGTCTTGATTCGCTTGACGCTGCTG", "binding signal": 4.81}, {"sequence": "CCGATTAACATCAGGGAACTACATGATGTTAATCGGGTCTTGATTCGCTTGACGCTGCTG", "binding signal": 2.44}, {"sequence": "CCGATTAACATCAGGCGAGTCCCTGATGTTAATCGGGTCTTGATTCGCTTGACGCTGCTG", "binding signal": 4.31}, {"sequence": "CCGATTAACATCAGGGGATCCCATGATGTTAATCGGGTCTTGATTCGCTTGACGCTGCTG", "binding signal": 4.95}, {"sequence": "CCGATTAACATCAGGAAAAACCCTGATGTTAATCGGGTCTTGATTCGCTTGACGCTGCTG", "binding signal": 7.68}, {"sequence": "CCGATTAACATCAGGGGGTCTACTGATGTTAATCGGGTCTTGATTCGCTTGACGCTGCTG", "binding signal": 4.4}]}]}
